Measured values taken from PubChem BioAssay AID1794808 (University of Kansas High Throughput Screening Laboratory, 2022).
The campaign covered roughly 210,000 compounds. About 520 (0.25%) were called active. The full list was thinned out, with actives kept by preference. A number with no mark means an inactive call. Rule as the data show it: active = inhibition above about 50%; inactive = the rest.

Test system: Plasmodium falciparum apicoplast DNA polymerase (apPOL)
Experiment: Pf-apPOL inhibitors, biochemical, fluorescence (AID 1794808)
Settings: Recombinant Pf-apPOL, molecular beacon fluorescence, 1.5 h; at 10 µM; stronger effect = higher value

SMILES	inhibition
CCCCC1(c2ccccc2)C(=O)NC(=O)NC1=O	81.2% (active)
CCC1(c2ccccc2)C(=O)NC(=O)N(C(=O)c2ccccc2I)C1=O (stereo not given)	-1.8%
CCn1cc(C(=O)NCc2cccc(C)c2)c2cccnc21	-12.8%
Cc1nnc(SCc2nc3ccccc3c(=O)n2-c2ccccc2Cl)s1	0.3%
CCC1(c2ccccc2)C(=O)NC(=O)N(C)C1=O (stereo not given)	-0.8%
